RORg inh: ROR gamma (mouse) transcription inhibition. Drosophila S2 Gal4-RORgamma UAS-luciferase reporter, 20 h. Potency, µM (top dose mostly 53.6 µM), hits mostly inhibitors. 310,000 compounds, 5.4% hits. P51450; also: nearly all actives have a fitted effect of over 60% in size
Target sequence (P51450 whole entry, looked up, the tested form may be a part): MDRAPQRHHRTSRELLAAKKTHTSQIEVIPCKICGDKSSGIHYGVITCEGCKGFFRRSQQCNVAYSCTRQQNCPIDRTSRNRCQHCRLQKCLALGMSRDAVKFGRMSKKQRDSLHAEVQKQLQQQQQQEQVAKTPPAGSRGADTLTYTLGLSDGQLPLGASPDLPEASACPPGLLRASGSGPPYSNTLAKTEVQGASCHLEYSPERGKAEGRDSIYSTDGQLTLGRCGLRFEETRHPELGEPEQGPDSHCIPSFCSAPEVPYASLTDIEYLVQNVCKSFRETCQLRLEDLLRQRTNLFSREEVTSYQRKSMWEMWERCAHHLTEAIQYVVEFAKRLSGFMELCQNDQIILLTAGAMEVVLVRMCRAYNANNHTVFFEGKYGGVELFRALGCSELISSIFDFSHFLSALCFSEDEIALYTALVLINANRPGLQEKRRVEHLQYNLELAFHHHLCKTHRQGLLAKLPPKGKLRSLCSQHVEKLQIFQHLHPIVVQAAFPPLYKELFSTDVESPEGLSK
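Stable Schneider cell line, Gal4 DNA-binding domain fused to ROR gamma, UAS-luciferase. Cmpd 1 hr RT → CuSO4 700 uM final → 20 hr RT → luciferase reagent 10 min → luminescence.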
Gal4-VP16 FLuc: counter-screen for ROR gamma inhibitors: Gal4-VP16 reporter. Drosophila S2 Gal4-VP16 UAS-luciferase, luminescence, 20 h. Potency, µM (doses to about 53.6 µM), actives largely listed as inhibitors. 310,000 compounds, 3.5% hits;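 also: Gal4-VP16 expression switched on by copper sulfate through the metallothionein promoter; nearly all actives have a fitted effect of over 50% in size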
uPA generation: blocks generation of uPA at the cell surface; Potency, µM (doses to about 38.3 µM), actives largely listed as inhibitors; AID 540303; 330,000 compounds, 0.31% hits; cell surface uPA generation assay, qHTS; active = well fitted inhibition curve with a large enough effect; inconclusive = small, poorly fitted or top-dose-only effect; inactive = no such curve, though single readings can be large or run the other way; tested in mouse RAW 264.7 cells; also: nearly all actives have a fitted effect of over 55% in size
Chronic BCR inh: inhibitors of chronic active B-cell receptor signaling; ABC-DLBCL IkBa-CBG/CBR reporter, luminescence ratio, 4 h; Potency, µM (titrated, usually from 46.1 µM), hits mostly inhibitors; 340,000 compounds, 0.05% hits; AID 493014; active = well fitted inhibition curve with a large enough effect in the signal ratio, with a control signal flat, not every such curve was filed as active; inconclusive = small, poorly fitted or top-dose-only effect, or effect the other way, or a change in a side signal; the % refers to the signal ratio
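Doxycycline induced both beetle luciferases in TMD8 lymphoma cells; IKK-driven degradation limits the IkappaBalpha-fused green signal, while red luminescence normalises for cell number and nonspecific effects. Compounds tested up to 46 uM, 4 hrs.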
Integrin act MD: integrin-mediated muscular dystrophy alleviation activation; alpha7betagal myoblasts, beta-gal FDG fluorescence, 48 h; Potency, µM (series often up to 38.3 µM), usual class: activators; 350,000 compounds, 0.064% hits; also: nearly all actives have a fitted effect of over 60% in size
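alpha7betagal+/- myoblasts (passage 13, 250/well) treated 48 h at 37C with compounds at 1:260 dilution of DMSO stock. Lysed, then beta-galactosidase activity read as FDG fluorescence (ex 480/em 540) after 30 min, with pre-read for autofluorescence.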
Mito fusion yeast: blocks mitochondrial division or promotes mitochondrial fusion; S. cerevisiae fusion-defective mutant growth rescue, CellTiterGlo 48 h; Potency, µM (top dose mostly 46.1 µM), hits mostly activators; 320,000 compounds, 0.23% hits; AID 485298; also: nearly all actives have a fitted effect of over 45% in size
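Growth-rescue viability read-out: after 48 h at the non-permissive 37C in glycerol/ethanol YPEG, yeast mitochondrial fusion mutants are measured by CellTiterGlo luminescence; compounds (23 nl pinned per well) restoring growth score as division inhibitors or fusion activators.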
Numbers stand for hits; 0 = inactive; ? = inconclusive; - = not tested or not shown; ! = repeats disagree; [ ] = dose if it differs, or a comment. This is a sample that favours compounds with a hit; in the whole collection about 5.5% have one here. Unless noted, calls follow the shape of the dose curve; as a rule, active = well fitted curve in the direction sought with a large enough effect; inconclusive = small, poorly fitted or top-dose-only effect, or another doubt; inactive = no such curve, though single readings can be large; an effect the other way counts as inactive or inconclusive.

SMILES	RORg inh	Gal4-VP16 FLuc	uPA generation	Chronic BCR inh	Integrin act MD	Mito fusion yeast
COCCn1c(=O)c(-c2ccc(Cl)cc2)nc2cnc(N(C)C)nc21	0	0	-	-	-	-
O[C@@H]1[C@@H](O)C=C2CCN3Cc4cc5c(cc4[C@H]1C23)OCO5 (stereo not given in full)	-	-	1µM	?	-	0
CC1CCC2CC1C2(C)C (stereo not given)	0	0	-	-	-	-
COc1ccc(O)c(/C=N/NC(=O)CCC(=O)Nc2cccc(C)c2)c1	12.6µM	?	0	0	0	0
CCc1ccc(NC(=O)Nc2cn(C)c(=O)c3ccccc23)cc1	-	-	-	0	-	-
CC1CC(C)CN(C(=O)CCn2c(=O)oc3ccccc32)C1 (stereo not given)	0	0	0	0	0	0
Cc1cc(C)c(S(=O)(=O)Nc2nccs2)c(C)c1	0	0	0	0	0	0
Cc1cnc(NC(=O)C2COc3ccccc3O2)s1 (stereo not given)	7.1µM	8.9µM	0	?	0	0
COc1ccc(OC)c(-c2csc(NC(=O)Cc3ccc(F)cc3)n2)c1	0	0	0	?	0	0
Cc1ccc(/C=N/NC(=O)c2cc(-c3ccccc3)nc3ccccc23)o1	3.98µM	7.08µM	0	?	0	0
OCC1OC(Oc2c[nH]c3ccccc23)C(O)C(O)C1O (stereo not given)	-	-	0	0	-	0
O=C(NCc1ccc2c(c1)CCN2C(=O)c1ccccc1)c1ccco1	-	-	-	0	-	-
O=[N+]([O-])c1ccc(NN=Cc2cccc3ccccc23)cc1	-	-	0	-	?	-
COc1ccc(OCc2cc(C(=O)N3C[C@@H](C)O[C@@H](C)C3)no2)c(Cl)c1	?	0	0	?	0	0
COc1ccc(N(C(=O)c2ccco2)C(C(=O)NC2CCCC2)c2ccc(OC)c(OC)c2)cc1 (stereo not given)	0	0	0	0	0	0
Cc1ccc(-c2nc3sc(CCNC(=O)c4ccco4)c(C)n3n2)cc1	-	-	-	0	-	-
Cc1cccc(NC(=O)CSc2nc3c([nH]c4ccccc43)c(=O)n2C)c1	13µM	?	0	?	0	0
Cc1cccc(C)c1Nc1oc(-c2ccccc2)nc1-c1ccccc1	0	0	-	-	-	-
CCCc1cc(C(=O)N/N=C/c2ccc(C)o2)c2ccccc2n1	10µM	0	0	?	0	0
CC(C)(C)c1ccc(C(=O)CCCN2CCC(OC(c3ccccc3)c3ccccc3)CC2)cc1	0[10 µM]	11.2µM	-	-	-	0
COCCN1C=C(C(=O)OC)C(c2ccccc2Cl)C(C(=O)OC)=C1	0	0	0	0	8.91µM	0
O=C(Nc1ccc(NC(=O)c2ccccc2O)cc1)Nc1ccc(F)cc1F	0	0	0	0	0	0
O=C(CCc1nc2ccccc2n1-c1ccccc1)NCCO	0	0	0	0	0	0
CC(C)(C)c1cn(-c2ccc(F)cc2)c(=S)[nH]1	8.9µM	10µM	0	0	0	0
COc1ccc(C=C(c2nc3ccccc3s2)c2nc3ccccc3s2)cc1O	0	0	0	?	0	?
SMILES	RORg inh	Gal4-VP16 FLuc	uPA generation	Chronic BCR inh	Integrin act MD	Mito fusion yeast
Cc1cccc(NC(=S)NCCc2c[nH]c3ccccc23)c1	2.51µM	1µM	0	0	0	0
O=C(COC(=O)c1ncc(Cl)c(Cl)c1Cl)Nc1ccc(Cl)cn1	-	-	0	0	0	0
O=C(N/N=C/c1cnc(N2CCCCC2)s1)c1ccc(C(F)(F)F)cc1	2µM	3.55µM	0	0	0	0
CS(=O)(=O)N1CCC2(CC1)CN(C(=O)Nc1ccccc1)C2	0	0	-	-	-	-
COC(=O)NC(=S)Nc1ccc(Oc2ccc(Cl)cc2Cl)c(Cl)c1	2.24µM	?	0	?	0	0
CC(C)(C)c1ccc(-n2ncc3c2CCCC3NC(=O)CN2CCCC2=O)cc1 (stereo not given)	?	7.1µM	0	0	0	0
O=C(c1ccc(N2CCCC2)c([N+](=O)[O-])c1)N1CCN(S(=O)(=O)c2ccccc2)CC1	-	-	0	0	0	0
Cc1ccc(-c2nc(CS(=O)(=O)CC(=O)NCCCN(Cc3ccccc3)C(C)C)c(C)o2)cc1	0	0	?	?	0	0
O=C(CN1CCN(S(=O)(=O)c2cccc(Cl)c2)CC1)NCC1(N2CCOCC2)CCCCC1	-	-	0	0	0	0
COc1cc(CC2COC(=O)C2(O)Cc2ccc(O)c(OC)c2)ccc1O (stereo not given)	?	7.1µM	0	0	0	0
CC1C2CCC3C4CC=C5CC(N(C)C)CC[C@@]5(C)C4CC[C@@]32CN1C (stereo not given in full)	0	0	-	-	-	-
O=C(CNC(=O)c1ccc(Cl)cc1)OCn1nnc2ccccc2c1=O	-	-	0	0	0	0
COC(=O)CSc1cc(C(F)(F)F)nc(-c2ccccn2)n1	0	0	0	0	0	0
COc1ccc(-c2cn3c(C)c(C(=O)Nc4cccc(C)n4)sc3n2)cc1	7.1µM	11µM	0	?	0	0
C[C@]12c3[nH]c4ccccc4c3CCN1C(=O)C(CC(=O)NCCC1=CCCCC1)C[C@@H]2C(=O)N1CCCCC1 (stereo not given in full)	-	-	0	0	0	-
CN1CCN(c2ncnc3ccc(-c4ccoc4)cc23)CC1	0	0	-	-	-	-
CC(/C=C/c1ccccc1)=N\NC(=O)c1ccc2c(c1)OCCO2	12.6µM	?	0	0	0	0
Cc1ccc2nc(-c3ccc(NC(=O)COC(=O)c4ccc(=O)[nH]c4)cc3)sc2c1	0.28µM	5µM	0	0	0	0

High-throughput results (PubChem BioAssay)
